The panel holds about 83,000 compounds, 20% with a hit somewhere; the sample as a whole holds those more often.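 In brief: 96-well plates, 48 h treatment, single concentration, percent growth endpoint.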 Values without a mark were called inactive. Activity calls are given as the source filed them. How the source made its calls: active means growth percent below 10; inactive means the rest.
Assays:
Assay in all cases: NCI-60 one-dose screen, 48 h (100 = growth as untreated, 0 = no growth, -100 = all killed)
Conditions in all cases: 10 µM unless noted
DU-145 prostate = test system: DU-145 prostate
K-562 leukemia = test system: K-562 leukemia
MALME-3M melanoma = test system: MALME-3M melanoma
MDA-MB-231 breast = test system: MDA-MB-231 breast
RXF 393 renal = test system: RXF 393 renal
SF-268 CNS = test system: SF-268 CNS
SF-295 CNS = test system: SF-295 CNS
SF-539 CNS = test system: SF-539 CNS
UACC-257 melanoma = test system: UACC-257 melanoma
M14 melanoma = test system: M14 melanoma

| Structure (SMILES) | growth (DU-145 prostate) | growth (K-562 leukemia) | growth (MALME-3M melanoma) | growth (MDA-MB-231 breast) | growth (RXF 393 renal) | growth (SF-268 CNS) | growth (SF-295 CNS) | growth (SF-539 CNS) | growth (UACC-257 melanoma) | growth (M14 melanoma) |
| --- | --- | --- | --- | --- | --- | --- | --- | --- | --- | --- |
| O=C1c2ccc3c4c(ccc(c24)C(=O)N1CCCNCc1ccccc1F)C(=O)N(CCCNCc1ccccc1F)C3=O | -91.9% (active) | -28.2% (active) | -72.2% (active) | -7.55% (active) | -87.9% (active) | -65.1% (active) | -67.7% (active) | -65.5% (active) | -98.6% (active) | -60.8% (active) |
| O=[N+]([O-])CC(c1ccccc1)c1c[nH]c2ccccc12 (stereo not given) | 84.1% | 10% | 57.3% | 46.1% | 64.3% | 65.1% | 44.1% | 50.2% | 55.8% | 23.2% |
| COc1cc(/C(C)=C(\c2ccc(Cl)cc2)c2ccc(OCCN3CCCC3)cc2)ccc1F | 69.4% | 3.65% (active) | -2.59% (active) | 56.4% | 69.3% | 76.6% | 75.2% | 73.3% | 3.02% (active) | 18.2% |
| O=C(Cc1ccc(/C=C/C(=O)c2nccs2)cc1)Nc1ccccc1 | 105% | 23.3% | 98.4% | 94.8% | 103% | 95% | 97.1% | 99.9% | 88.6% | 93.1% |
| C=C(C)[C@@H]1CC[C@]2(C(=O)N3CCN(C)CC3)CC[C@]3(C)[C@H](CC[C@@H]4[C@@]5(C)CC[C@H](OCCC#N)C(C)(C)[C@@H]5CC[C@]43C)[C@@H]12 | 92.5% | 16.2% | 118% | 65.8% | 47.4% | 90.5% | 115% | 102% | 107% | 107% |
| COc1cc2nc(-c3ccc(C(F)(F)F)cc3)cc(OCCCN3CCOCC3)c2cc1OC | 41.5% | 11.5% | 45.2% | 22.1% | 14.5% | 56.1% | -50.1% (active) | 46% | -16.2% (active) | -56% (active) |
| CCCCCCCCOc1ccc(/C=N/Nc2cc(C)nc3ccc(Br)cc23)cc1 | 33.5% | 10.7% | 40.8% | 33.2% | 88.3% | 86.3% | 78.8% | 32.6% | 84% | 53.6% |
| CCCCCCOc1ccc(/C=N/Nc2cc(C)nc3ccc(Cl)cc23)cc1 | -49% (active) | -20.4% (active) | -48.7% (active) | -79.9% (active) | -94.3% (active) | 69.9% | -84.3% (active) | -86.5% (active) | 116% | 2.01% (active) |
| O=S(=O)(NCCNc1nccc(-c2c(-c3cccc(O)c3)nc3occn23)n1)c1ccccc1 | 97.7% | 68.4% | 2.3% (active) | 66.5% | 90.3% | 85.3% | 96.6% | 105% | 17.7% | 29.4% |
| CCN(Cc1ccccc1)c1ccc(C=O)cc1 | 110% | 93.3% | 117% | 96.5% | 88.6% | 106% | 114% | 87.7% | 106% | 102% |
| CN(C)CCC(=O)c1ccc([N+](=O)[O-])cc1 | 108% | 114% | 104% | 100% | 108% | 112% | 103% | 96.4% | 108% | 102% |
| COc1ccc2nc(-c3ccc(-c4noc(-c5cc(OC)c(OC)c(OC)c5)n4)cc3)[nH]c2c1 | 57.4% | 14.7% | -33% (active) | 41.4% | 58.2% | 50.5% | 83.3% | -24.4% (active) | 102% | 63% |
| O=C(CCN1CCCC1)Nc1ccc2c(NCCc3ccccc3)c3ccccc3nc2c1 | -23.3% (active) | -17.1% (active) | -92.6% (active) | -32.5% (active) | -47.9% (active) | -55% (active) | -2.88% (active) | -67.2% (active) | -8.54% (active) | -61.8% (active) |
| NS(=O)(=O)c1ccc(Cn2c(SCC(=O)N/N=C/c3ccccc3O)nc3ccccc3c2=O)cc1 | 72.5% | 36.6% | 59% | 30.1% | 72.2% | 38.2% | 65.9% | 54.3% | 70.6% | 42% |
| O=C(Cc1ccc(/C=C/C(=O)c2ncc[nH]2)cc1)Nc1ccc(Cl)cc1 | 18.4% | 8.02% (active) | 89.3% | 22.3% | 49.7% | 12% | 8.31% (active) | -23.1% (active) | 78.7% | 63.6% |
| COc1cc2oc(-c3cccc(C(=O)Nc4ccc(Cl)cc4)c3)cc(=O)c2c(O)c1OC | 62.9% | 69.4% | 68.4% | 55.8% | 41.3% | 28.6% | 52% | 55% | 83.2% | 69.8% |
| COc1cc2oc(-c3cccc(C(=O)Nc4ccc(Br)cc4)c3)cc(=O)c2c(OC)c1OC | 57.6% | 48.9% | 80.9% | 30.8% | -2.47% (active) | 61.8% | 52.9% | 65% | 80.1% | 27% |
| O=C1c2ccc3c4c(ccc(c24)C(=O)N1CCCNCc1ccccc1Cl)C(=O)N(CCCNCc1ccccc1Cl)C3=O | -86.5% (active) | -38.2% (active) | -72.9% (active) | 16.7% | -94.2% (active) | -30.2% (active) | -52.2% (active) | -67.6% (active) | -90.6% (active) | -56.5% (active) |
| O=S(=O)(NCCNc1nccc(-c2c(-c3cccc(O)c3)nc3occn23)n1)c1ccc(Cl)cc1 | 111% | 87.8% | -4.98% (active) | 86.2% | 107% | 103% | 114% | 121% | 46.9% | 35.1% |
| Cc1cc2c(C(=O)NCC#N)cccc2n1-c1nc2c(c(NCc3ccccc3)n1)CCCC2 | 2.51% (active) | 1.31% (active) | -72.1% (active) | -78.9% (active) | -68.9% (active) | -35.1% (active) | -76.2% (active) | -24.5% (active) | -36.4% (active) | -45% (active) |
| O=C(CCN1CCCC1)Nc1ccc2c(NCCCc3ccccc3)c3ccccc3nc2c1 | -52.6% (active) | -7.07% (active) | -90.7% (active) | -24.3% (active) | 5.65% (active) | 21% | 46.9% | 13.7% | 14.7% | -61.5% (active) |
| CC1(C)CC(O)CCCCCCOc2c(CN)cccc2NC(=O)c2nc(cnc2N)-c2ccc(cc2)S1(=O)=O (stereo not given) | 15.1% | -26.3% (active) | -71.5% (active) | 39.8% | 19.6% | 26.1% | 21.3% | -60.5% (active) | 21.9% | -72.7% (active) |
| O=C1Nc2cc(-c3cccc([N+](=O)[O-])c3)ccc2/C1=C/c1ccc[nH]1 | 111% | 72.2% | 89% | 39.5% | 82.1% | 97.1% | 99.8% | 93.5% | 107% | 89.8% |
| COc1cccc2c1c1nc3cc(C)c(C)cc3nc1n2CCN(C)C | 19.7% | 6.22% (active) | -12.1% (active) | 23.5% | 30% | 37.9% | 20.1% | 23.2% | 8.52% (active) | 22.2% |
| CCCCCN1C=C/C(=C\C(=O)N(C)c2ccc(OC(F)(F)F)cc2)c2ccccc21 | 110% | 90.3% | 95.3% | 97.7% | 107% | 100% | 93% | 103% | 93.8% | 102% |
| Cn1ccnc1C(=O)/C=C/c1ccc(CC(=O)Nc2ccc(Cl)cc2)cc1 | 6.47% (active) | 7.81% (active) | 87.6% | 7.75% (active) | 17.9% | 7.98% (active) | 1.24% (active) | -35.2% (active) | 85.9% | 67.7% |
